The record followed here is PubChem BioAssay (Tox21).

The nature of assay [1]: Nuclear factor erythroid 2-related factor 2/antioxidant responsive element (Nrf2/ARE) small molecule agonists: qHTS cell viability counter screen in human keratinocytes (AID 1919968; active means well fitted curve in the direction sought with a large enough effect in the repeat runs; an effect the other way counts as inactive or inconclusive; further: nearly all actives have a fitted effect of over 55% in size). The essentials:
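HaCaT ARE reporter line, 1,500 cells/well; 5 h settle, 37 C/5% CO2; cpd in DMSO pinned; 23 h exposure; CellTiter-Fluor, 1 h; fluorescence.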
A general note: qHTS replaces the single test concentration by a dilution series.

The nature of assay [2]: Nuclear factor erythroid 2-related factor 2/antioxidant responsive element (Nrf2/ARE) small molecule agonists: luciferase reporter gene qHTS assay in human keratinocytes (AID 1919969). Further: nearly all actives have a fitted effect of over 35% in size. Further: potency means the concentration at half of the fitted maximal effect.
In assay [3] the target is Gonadotropin-releasing hormone receptor (Homo sapiens) (UniProt P30968). As to the kind of experiment: Human gonadotropin-releasing hormone receptor (GnRHR) small molecule agonists, calcium flux assay in GnRHR-HEK293 cells (AID 1920063). Further: nearly all actives have a fitted effect of over 35% in size. In a few lines:
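GnRHR-HEK293, 1500 cells/well, 18 h 37 C/5% CO2; Ca dye 1 h 37 C; cpd pinned (DMSO), agonist mode; kinetic FL 480/540, 3 min, 1 s reads; 15 conc, n=3.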
A general note: A change in cytosolic calcium serves as a functional read-out for many receptors and channels.

The target in assay [4] is KiSS-1 receptor (Homo sapiens) (UniProt Q969F8). The assay can be described thus: Human kisspeptin (KISS1R) small molecule agonists, calcium flux assay in KISS1R-HEK293 cells (AID 1920064; active means well fitted curve in the direction sought with a large enough effect in the repeat runs; an effect the other way counts as inactive or inconclusive). The essentials:
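Stable human KISS1R HEK293 line; 18 h plating, 37 C/5% CO2; calcium dye 1 h 37 C; compound pin transfer; kinetic fluorescence Ex/Em 480/540, 3 min.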

Assay [5] can be described thus: G protein-coupled receptor (GPCR) small molecule agonists, calcium flux assay: HEK293 wild type cell line counter screen (AID 1920065). The essentials:
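Kinetic fluorescence at Ex/Em 480/540, recorded every second over 3 min, served as the read-out after compound addition. Each compound was tested at 15 concentrations in triplicate on cells pre-loaded with calcium dye for 1 h.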

Assay [6] in a line: p53 small molecule agonists, cell-based qHTS assay with human liver microsomes (AID 1963577). In a few lines:
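Fluorescence of the beta-lactamase reporter in p53RE-bla cells, detected with LiveBLAzer substrate (2 h, room temperature, dark), served as the read-out after 16 h compound exposure at 37 C with human liver microsomes and NADPH, each 0.5 mg/mL final.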

Assay [7] can be described thus: p53 small molecule agonists, cell-based qHTS assay with rat liver microsomes (AID 1963578). The essentials:
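Cells carrying a p53 response element–beta-lactamase reporter were plated and rested 5 h, then dosed with compound in DMSO plus rat liver microsomes and NADPH, each at 0.5 mg/mL final. After 16 h at 37 C, LiveBLAzer substrate was added for 2 h.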

Assay [8] is described as follows: p53 small molecule agonists, cell-based qHTS assay with human liver microsomes: qHTS cell viability counter screen (AID 1963579). Further: nearly all actives have a fitted effect of over 45% in size. The essentials:
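Cytotoxicity counter screen: p53RE-bla, 4,000 cells/well; 5 h settle, 37 C/5% CO2; cpd + HLM 0.5 mg/mL + NADPH 0.5 mg/mL (final); 16 h, 37 C; CellTiter-Glo, 30 min RT, luminescence.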

A short description of assay [9]: p53 small molecule agonists, cell-based qHTS assay with rat liver microsomes: qHTS cell viability counter screen (AID 1963580). Further: nearly all actives have a fitted effect of over 45% in size. In a few lines: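 Intracellular ATP, by CellTiter-Glo luminescence, defines viability. HCT-116 p53RE-bla cells, 4,000 per well, were compound-treated in the presence of rat liver microsomes and NADPH for 16 h at 37 C.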
Assay [10] can be described thus: p53 small molecule agonists, cell-based qHTS assay: qHTS cell viability counter screen (AID 1963581). Further: nearly all actives have a fitted effect of over 45% in size. In a few lines: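 HCT-116 p53RE-bla cells, 4,000/well, plated 5 h before compound pin transfer; 16 h at 37 C; bla substrate 2 h RT; then CellTiter-Glo, 30 min RT, luminescence.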
Assay [11] is described as follows: p53 small molecule agonists, cell-based qHTS assay (AID 1963582; active means well fitted activation curve with a large enough effect in the signal ratio in the repeat runs, not every such curve was filed as active; the % refers to the signal ratio). In a few lines: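 Reporter line: p53RE-bla. Pre-incubation 5 h, 37 C, 5% CO2; compound (DMSO, pin tool) 16 h, 37 C; B/G FRET substrate 2 h RT; fluorescence intensity read.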
The target in assay [12] is 5-hydroxytryptamine receptor 2A (Homo sapiens) (UniProt P28223). As to the kind of experiment: 5-hydroxytryptamine receptor 2A (HTR2A) small molecule antagonists, cell-based qHTS assay (AID 1963586). Further: nearly all actives have a fitted effect of over 45% in size. The essentials: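 Antagonist-mode intracellular calcium assay: DOI (4 nM) added after 5 min compound pre-incubation at room temperature to dye-loaded HTR2A-CHO cells. Fluorescence followed for 3 min, sampled every second.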
Sequence of 5-hydroxytryptamine receptor 2A (Homo sapiens) (P28223 whole entry, looked up): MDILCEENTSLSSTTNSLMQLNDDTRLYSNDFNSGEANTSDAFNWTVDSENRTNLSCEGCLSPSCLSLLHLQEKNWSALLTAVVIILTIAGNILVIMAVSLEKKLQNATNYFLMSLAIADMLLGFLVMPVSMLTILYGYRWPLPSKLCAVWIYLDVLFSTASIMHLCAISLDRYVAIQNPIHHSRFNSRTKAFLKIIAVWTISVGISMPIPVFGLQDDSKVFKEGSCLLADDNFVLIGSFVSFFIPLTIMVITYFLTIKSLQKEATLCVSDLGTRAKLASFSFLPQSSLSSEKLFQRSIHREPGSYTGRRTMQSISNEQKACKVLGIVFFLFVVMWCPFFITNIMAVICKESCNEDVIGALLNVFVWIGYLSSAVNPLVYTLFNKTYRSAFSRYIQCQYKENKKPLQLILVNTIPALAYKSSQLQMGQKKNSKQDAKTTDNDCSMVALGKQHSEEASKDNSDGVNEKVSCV

For assay [13] the target is unchanged. As to the kind of experiment: 5-hydroxytryptamine receptor 2A (HTR2A) small molecule agonists, cell-based qHTS assay (AID 1963587). Further: nearly all actives have a fitted effect of over 30% in size. In a few lines: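 Kinetic calcium-flux fluorescence (2 min, 1 sec intervals) after compound addition in agonist mode. HTR2A-CHO cells were cultured 18 h, then dye-loaded 1 h at 37 C.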
The target of assay [14] is Muscarinic acetylcholine receptor M1 (Homo sapiens) (UniProt P11229). As to the kind of experiment: Cholinergic receptor muscarinic 1 (CHRM1) small molecule antagonists, cell-based qHTS assay (AID 1963588). Further: nearly all actives have a fitted effect of over 40% in size. In a few lines:
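CHRM1-CHO calcium-flux assay, antagonist mode. Cells were seeded 18 h, dye-loaded 1 h at 37 C and given compound for 5 min at RT, then acetylcholine was added at 50nM. FDSS fluorescence was read 3 min; 15 concentrations, three runs.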

Assay [15] has the same target. The assay can be described thus: Cholinergic receptor muscarinic 1 (CHRM1) small molecule agonists, cell-based qHTS assay (AID 1963589). Further: nearly all actives have a fitted effect of over 35% in size. In a few lines: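 Human M1 in stable CHO line; 18 h plating, 1 h dye load 37 C; cpd added (agonist mode); Ca2+ fluorescence kinetic read, 1 s intervals; 15 conc, 3 runs.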
Assay [16] is described as follows: cAMP Responsive Elements (CRE) small molecule antagonists, cell-based qHTS assay (AID 1963591; active means well fitted inhibition curve with a large enough effect in the signal ratio in the repeat runs, not every such curve was filed as active; the % refers to the signal ratio). In a few lines:
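Beta-lactamase reporter read by FRET substrate (LiveBLAzer B/G) after 2 h at room temperature. CRE-bla HEK293T cells had received compound plus 0.25 uM (final) NKH477 for 3 h at 37 °C.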

Assay [17] concerns the target Beta-2 adrenergic receptor (Homo sapiens) (UniProt P07550). The assay can be described thus: Adrenergic beta2 receptor (ADRB2) small molecule antagonists, cell-based qHTS assay (AID 1963592). Further: series mostly up to about 92 µM; nearly all actives have a fitted effect of over 50% in size. The essentials: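 Cells (CHO, stable ADRB2 overexpression) incubated 18-20hr at 37C; compounds added from DMSO; agonist mix (1nM isoproterenol, 100uM IBMX, 25uM Ro-20-1724) added; 0.5hr RT; d2-cAMP and anti-cAMP-cryptate added; 1hr RT; 665/615 nm read.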

For assay [18], the target named is D(2) dopamine receptor (Homo sapiens) (UniProt P14416). As to the kind of experiment: Dopamine D2 receptor (DRD2) small molecule agonists, cell-based qHTS assay (AID 1963594). Further: nearly all actives have a fitted effect of over 35% in size. The essentials: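 cAMP accumulation in DRD2-HEK293 cells measured by HTRF after 1 h detection; compounds added 10 min before NKH477 (200nM […]) forskolin-analogue stimulation, 30 min at room temperature, with Ro20-1724 present at 0.1 mM final.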
Sequence of D(2) dopamine receptor (Homo sapiens) (P14416 whole entry, looked up): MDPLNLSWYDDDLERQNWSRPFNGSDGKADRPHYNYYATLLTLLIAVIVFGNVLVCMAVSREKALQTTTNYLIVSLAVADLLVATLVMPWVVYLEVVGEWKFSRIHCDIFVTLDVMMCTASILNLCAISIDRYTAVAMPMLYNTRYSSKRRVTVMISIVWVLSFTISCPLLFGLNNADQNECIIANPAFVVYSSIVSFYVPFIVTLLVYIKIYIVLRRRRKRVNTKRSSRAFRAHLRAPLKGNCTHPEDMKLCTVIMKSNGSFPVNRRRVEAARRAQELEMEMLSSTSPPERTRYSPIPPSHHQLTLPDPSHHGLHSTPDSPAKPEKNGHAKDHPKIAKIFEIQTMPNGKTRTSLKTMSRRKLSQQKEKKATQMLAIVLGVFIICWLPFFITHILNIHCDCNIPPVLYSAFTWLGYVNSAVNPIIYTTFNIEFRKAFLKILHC

For assay [19] the target is unchanged. As to the kind of experiment: Dopamine D2 receptor (DRD2) small molecule antagonists, cell-based qHTS assay (AID 1963595; active means well fitted inhibition curve with a large enough effect in the signal ratio in the repeat runs, with a control signal flat; the % refers to the signal ratio). The essentials:
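HEK293 cells stably expressing DRD2, preincubated with 0.1 mM Ro20-1724 and compounds 10 min, were stimulated with 200 nM NKH477 plus 12 nM quinpirole for 30 min at room temperature; cAMP measured by HTRF (665/620 nm).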

Assay [20] in a line: cAMP Responsive Elements (CRE) small molecule agonists, cell-based qHTS assay (AID 1963590). In a few lines:
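HEK 293T CRE-bla, 2,000 cells/well, 18 h preincubation 37 C/5% CO2; cpds (DMSO) pinned, 3 h; LiveBLAzer B/G FRET substrate, 2 h RT.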

A number with no mark means an inactive call. Results filed as inconclusive are left out. Active and inactive are the calls of the source. Unless noted, the call rests on the fitted dose curve.

Sequence of KiSS-1 receptor (Homo sapiens) (Q969F8 whole entry, looked up): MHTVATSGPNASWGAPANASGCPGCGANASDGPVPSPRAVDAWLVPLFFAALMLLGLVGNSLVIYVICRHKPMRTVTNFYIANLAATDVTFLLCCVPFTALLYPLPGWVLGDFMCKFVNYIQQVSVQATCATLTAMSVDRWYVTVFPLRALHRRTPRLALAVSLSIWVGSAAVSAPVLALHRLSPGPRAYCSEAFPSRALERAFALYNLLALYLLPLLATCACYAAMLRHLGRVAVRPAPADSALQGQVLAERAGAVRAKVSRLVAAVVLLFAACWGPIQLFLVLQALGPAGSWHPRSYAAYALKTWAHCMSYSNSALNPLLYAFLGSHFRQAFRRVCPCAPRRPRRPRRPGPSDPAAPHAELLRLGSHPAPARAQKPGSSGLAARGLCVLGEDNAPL
Sequence of Beta-2 adrenergic receptor (Homo sapiens) (P07550 whole entry, looked up): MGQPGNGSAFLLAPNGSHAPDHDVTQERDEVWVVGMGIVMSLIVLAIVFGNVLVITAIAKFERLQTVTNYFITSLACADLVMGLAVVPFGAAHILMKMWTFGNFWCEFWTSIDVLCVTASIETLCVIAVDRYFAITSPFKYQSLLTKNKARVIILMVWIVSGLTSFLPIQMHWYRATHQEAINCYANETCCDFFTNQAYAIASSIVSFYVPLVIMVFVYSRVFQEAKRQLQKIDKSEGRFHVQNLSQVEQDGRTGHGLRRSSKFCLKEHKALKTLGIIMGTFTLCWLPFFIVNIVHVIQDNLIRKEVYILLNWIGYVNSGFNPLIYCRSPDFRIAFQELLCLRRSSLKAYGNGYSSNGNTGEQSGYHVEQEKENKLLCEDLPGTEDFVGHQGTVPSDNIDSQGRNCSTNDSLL
Sequence of Gonadotropin-releasing hormone receptor (Homo sapiens) (P30968 whole entry, looked up): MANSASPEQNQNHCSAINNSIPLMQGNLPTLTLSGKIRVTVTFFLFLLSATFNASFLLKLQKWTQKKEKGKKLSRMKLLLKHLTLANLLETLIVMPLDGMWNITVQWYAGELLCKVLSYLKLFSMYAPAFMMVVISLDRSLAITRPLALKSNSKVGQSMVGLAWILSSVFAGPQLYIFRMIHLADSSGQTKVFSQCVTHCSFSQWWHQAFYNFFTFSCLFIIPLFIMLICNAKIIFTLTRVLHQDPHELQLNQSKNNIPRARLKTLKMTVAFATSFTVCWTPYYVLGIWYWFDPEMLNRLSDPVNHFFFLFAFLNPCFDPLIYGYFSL
Sequence of Muscarinic acetylcholine receptor M1 (Homo sapiens) (P11229 whole entry, looked up): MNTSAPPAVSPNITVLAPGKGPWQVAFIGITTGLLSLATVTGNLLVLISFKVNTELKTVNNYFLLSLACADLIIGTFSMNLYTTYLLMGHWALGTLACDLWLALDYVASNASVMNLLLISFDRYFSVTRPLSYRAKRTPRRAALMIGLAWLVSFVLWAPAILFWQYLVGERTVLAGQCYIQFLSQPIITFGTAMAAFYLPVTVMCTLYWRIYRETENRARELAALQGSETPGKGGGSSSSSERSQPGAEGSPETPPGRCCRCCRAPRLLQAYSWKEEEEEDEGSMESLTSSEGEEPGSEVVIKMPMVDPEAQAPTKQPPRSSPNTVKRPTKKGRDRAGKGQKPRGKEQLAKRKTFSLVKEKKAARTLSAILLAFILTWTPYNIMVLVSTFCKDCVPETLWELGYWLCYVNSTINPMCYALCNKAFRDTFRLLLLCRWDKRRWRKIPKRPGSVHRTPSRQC

As for `c1ccc(NNc2ccccc2)cc1`, the Potency result in assay [1], in assay [3], in assay [4], in assay [5], in assay [6] and in [7] was “inactive” in each case. Also, the Potency entry in assay [8], in assay [9], in assay [10], in [11], in assay [12] and in assay [13] was “inactive” in each case. In addition, the Potency entry in [14], in assay [15], in [16], in assay [17], in assay [18] and in assay [19] was “inactive” each time. Besides, in [2], the Potency was 55 µM (active).
In the case of `CCC(=O)c1ccccc1`, the Potency result in assay [1], in [2], in assay [3], in [4], in assay [5] and in [6] was “inactive” throughout. The Potency result in assay [7], in assay [8], in [9], in assay [10], in assay [11] and in assay [12] was “inactive” each time. Moreover, the Potency result in [13], in assay [14], in [15], in [16], in assay [17] and in assay [18] was “inactive” each time. For the same compound, in assay [19], the Potency entry was “inactive”.
`Cc1ccc2cc(C)ccc2c1`: the Potency result in assay [1], in assay [2], in assay [3], in assay [4], in [5] and in assay [6] was “inactive” throughout. Besides, the Potency entry in [7], in assay [8], in assay [9], in [10], in assay [11] and in [12] was “inactive” throughout. Besides, the Potency entry in [13], in assay [14], in assay [15], in [20], in assay [16] and in assay [19] was “inactive” throughout.
Regarding `CNCC(O)c1ccc(O)cc1` (stereo not given), the Potency result in assay [1], in assay [2], in [3], in [4], in [5] and in assay [6] was “inactive” each time. In addition, the Potency entry in [7], in assay [8], in assay [9], in assay [10], in assay [11] and in assay [12] was “inactive” in each case. Moreover, the Potency entry in assay [13], in assay [14], in assay [15], in assay [20], in [16] and in [18] was “inactive” in each case. Also, the Potency result in assay [19] was “inactive”.
For the compound `C[C@]12CCC(=O)C=C1CC[C@@H]1[C@@H]2CC[C@]2(C)C(=O)CC[C@@H]12`, the Potency result in assay [1], in [2], in assay [3], in [4], in assay [5] and in assay [6] was “inactive” in each case. For the same compound, the Potency result in [7], in assay [8], in assay [9], in assay [10], in [11] and in [12] was “inactive” in each case. In addition, the Potency result in [13], in assay [14], in assay [15], in [17], in [18] and in assay [19] was “inactive” each time.
With `CN(C)C(=O)Nc1ccc(Cl)cc1`, the Potency result in [1], in assay [2], in assay [3], in assay [4], in assay [5] and in [6] was “inactive” throughout. Moreover, the Potency entry in assay [7], in [8], in assay [9], in assay [10], in [11] and in [12] was “inactive” throughout. Besides, the Potency result in assay [13], in [14], in assay [20], in assay [16], in assay [17] and in [18] was “inactive” each time. In addition, in assay [19], the Potency entry was “inactive”.
On to `CC(O)CN1CCN(CC(=O)[O-])CCN(CC(=O)[O-])CCN(CC(=O)[O-])CC1.[Gd+3]` (stereo not given), for which the Potency entry in assay [1], in [2], in [3], in assay [4], in assay [5] and in assay [6] was “inactive” throughout. In addition, the Potency entry in assay [7], in assay [8], in assay [9], in [10], in assay [11] and in assay [12] was “inactive” each time. Moreover, the Potency entry in assay [13], in assay [15], in [20], in assay [16], in assay [17] and in [18] was “inactive” each time. In addition, the Potency result in [19] was “inactive”.
Consider `COCCC#N`, for which the Potency entry in assay [1], in [2], in assay [3], in assay [4], in assay [5] and in assay [6] was “inactive” each time. The Potency result in assay [7], in [8], in assay [9], in assay [10], in assay [11] and in assay [12] was “inactive” each time. Further, the Potency entry in [13], in [15], in [20], in assay [16], in [17] and in assay [18] was “inactive” throughout. In addition, the Potency result in [19] is “inactive”.
